Test system: TIE1
Settings: concentration: 1 μM, replicates: in singlicate; n = 1
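Also: KINOMEscan kinase panel screen.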

Point of comparison: `COc1ccc(Nc2nccc(N3CCC(NC(=O)C(C)c4ccc(Cl)cc4)C3)n2)cc1` (stereo not drawn) [GSK1379735], “%Inh” value 35%. Against it:
- O=C(Nc1n[nH]c2cc(-c3ccsc3)ccc12)C1CC1 [SB-732932] — lower, 11%
- CC[C@@H]1CO[C@H](C(=O)Nc2ccccc2)CN1c1cc(-c2ccc3c(N)n[nH]c3c2)nc(NC)n1 [GSK2376236] — lower, 4%
- CNc1cc(-c2ccc3c(N)n[nH]c3c2)nc(N)n1 [GSK2224810] — lower, 0%
- COC(=O)C(NC(=O)NC1CCN(c2ccnc(Nc3ccc(F)cc3)n2)C1)c1ccccc1 (stereo not drawn) [GSK1379712] — lower, 0%
- Cc1ccccc1Cn1ccn2c(=O)cc(N3CCOCC3)nc12 [GSK2269905] — lower, 0%
- Fc1ccc(-c2nn3cccc(F)c3c2-c2ccncc2)cc1 [GW475620] — lower, 7%
- COc1ccc(Nc2nccc(-c3ccc(NC(=O)c4cc5cc(F)ccc5[nH]4)cc3)n2)cc1 [GSK1229496] — lower, 0%
- COc1ccc(Nc2nccc(N3CCC(NC(=O)c4cc5ccccc5s4)C3)n2)cc1 (stereo not drawn) [GSK1379738] — lower, 0%
- COc1ccc(-c2coc3ccc(-c4nnc(C)o4)cc23)cc1 — lower, 0%
- CNCc1ccc2nc(NC(=O)c3ccc(C(C)(C)C)cc3)cn2c1 — lower, 6%
- CS(=O)(=O)CCNCc1nc(-c2ccc3ncnc(Nc4ccc(OCc5ccccc5)c(Cl)c4)c3c2)cs1.Cl [GW582764] — lower, 0%
- Cl.Cl.Cl.N#Cc1ccc(CCNc2nccc(-c3cccc(CN4CCNCC4)c3)n2)cc1 [GSK2137462] — lower, 2%
- Cc1c(Cn2c3ccccc3n3c(=O)cc(N4CCOCC4)nc23)cccc1C(F)(F)F [GSK2306394] — lower, 6%
- CC(C)c1ccc(O)cc1Nc1ccnc2ccc(C(F)(F)F)cc12 [GW482059] — lower, 13%
- O=C(Nc1n[nH]c2nc(-c3cccs3)c(Br)cc12)C1CC1 [SB-735297] — lower, 0%
- Cc1cnc(N)c(/C=C/c2cncc(C(=O)NCCc3ccc(Cl)cc3Cl)c2)c1.Cl [GSK190937] — lower, 20%
- c1ccc(-c2ccnc3[nH]ccc23)cc1 [SB-693578] — lower, 0%
- O=C(Nc1n[nH]c2nc(-c3ccco3)c(Br)cc12)C1CCN(Cc2ccccc2)C1.O=C(O)[C@H](O)[C@@H](O)C(=O)O (stereo not drawn) [SB-742034] — lower, 0%
- CCCCc1nn2ncccc2c1-c1ccnc(NC2CC2)n1 [GW684374] — lower, 0%
- CC(=O)c1cccc(NC(=O)NC2CCN(c3ccnc(Nc4ccc(F)cc4)n3)C2)c1 (stereo not drawn) [GSK1379710] — lower, 0%
- CS(=O)(=O)CCNCc1nc(-c2ccc3ncnc(Nc4ccc5c(cnn5Cc5ccccc5)c4)c3c2)cs1.Cl.Cl [GW569716] — lower, 0%
- Cc1ccc(-c2nc(Nc3ccncc3)c3ccccc3n2)s1 [GSK189015] — lower, 19%
- Cc1cccc2c(-c3ccncn3)c(-c3ccc(F)cc3)nn12 [GW515532] — lower, 14%
- Cc1ccc(NC(=O)Nc2ccc(Cl)c(C(F)(F)F)c2)cc1-c1ccc(C(=O)Nc2ccncc2)cc1 [GSK1398470] — lower, 6%
- COc1ccc(Nc2nccc(NCCNC(=O)Nc3cc(C)ccc3C)n2)cc1 [GSK1379899] — lower, 0%
- COc1cccc(NC(=O)Nc2ccc(C)c(-c3ccc(C(=O)Nc4ccncc4)cc3)c2)c1 [GSK1398474] — lower, 0%
- COc1cccc(CNC(=O)NC2CCN(c3ccnc(Nc4ccc(F)cc4)n3)C2)c1 (stereo not drawn) [GSK1379723] — lower, 24%
- CC(=O)c1c(C)c2cnc(Nc3ccn(C)n3)nc2n(C2CCCC2)c1=O — lower, 0%
- O=C1NC(=O)C(c2ccc(Cl)cc2)=C1Nc1ccc(O)cc1 [SB-340867] — lower, 0%
- COc1ccc(CSc2nnc(-c3ccc4c(c3)CCO4)o2)cc1 — lower, 0%
- COc1nccc(-c2c(-c3ccc(F)cc3)ncn2CCCN2CCOCC2)n1 [SB-282852] — lower, 0%
- COC(=O)C(Cc1ccccc1)NC(=O)NC1CCN(c2ccnc(Nc3ccc(F)cc3)n2)C1 (stereo not drawn) [GSK1379714] — lower, 16%
- COc1cccc(C2=C(Nc3cc(Cl)c(O)c(Cl)c3)C(=O)NC2=O)c1 [SB-390767] — lower, 0%
- Cc1ccc(NC(=O)Nc2ccc(Cl)cc2)cc1-c1ccc(C(=O)Nc2ccncc2)cc1 [GSK1398472] — lower, 0%
- CCn1c(-c2ccccc2)nc2cnccc21 [SB-733416] — lower, 0%
